A selection: hits, their analogues and other compounds. The true share with any hit is near 7.5%.
TSHR antag = blocks TSH signaling through the human TSH receptor; P16473; TSHR-expressing cells, TSH-stimulated cAMP HTRF, 2 h; hits give low values; activity change, negative = inhibition, % at 11.5 µM; hit rate 0.2% among 330,000; AID 504810;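 active means activity change below a set negative limit, meaning inhibition stronger than a set level, cut at about -70% in these data; inconclusive means activity change between two set negative limits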
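TSHR-expressing cells were treated with compounds, then stimulated with TSH at EC80 (4nM final) for 2 hours at 37 deg C. Cellular cAMP was measured by HTRF competition between lysate cAMP and cAMP-d2 for a cryptate-labelled anti-cAMP antibody.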
ELG1 repair inh = ELG1-dependent DNA repair inhibition. HEK293T ELG1-luciferase reporter, luminescence, 16 h; DNA damage induced by 5-fluorouridine. Potency, µM (doses to about 46.1 µM), for inactives: at the highest dose activity change, negative = inhibition, hits mostly inhibitors. hit rate 2.3% among 330,000; further: potency means the concentration at half of the fitted maximal effect; nearly all actives have a fitted effect of over 55% in size
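HEK293T cells expressing luciferase-tagged ELG1 (2,000/well) received 5-Fluorouridine plus compound or DMSO for 16 hr at 37 °C. Luciferase was read by ONE-Glo luminescence after 30 min at room temperature.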
RORg inh = blocks mouse ROR gamma transcriptional activity. P51450. Drosophila S2 Gal4-RORgamma UAS-luciferase reporter, 20 h. Potency, µM (top dose mostly 53.6 µM), without a hit: at the top dose activity change, negative = inhibition, usual class: inhibitors. hit rate 5.4% among 310,000; further: potency means the concentration at half of the fitted maximal effect; nearly all actives have a fitted effect of over 60% in size
Target sequence (P51450 whole entry, looked up, the tested form may be a part): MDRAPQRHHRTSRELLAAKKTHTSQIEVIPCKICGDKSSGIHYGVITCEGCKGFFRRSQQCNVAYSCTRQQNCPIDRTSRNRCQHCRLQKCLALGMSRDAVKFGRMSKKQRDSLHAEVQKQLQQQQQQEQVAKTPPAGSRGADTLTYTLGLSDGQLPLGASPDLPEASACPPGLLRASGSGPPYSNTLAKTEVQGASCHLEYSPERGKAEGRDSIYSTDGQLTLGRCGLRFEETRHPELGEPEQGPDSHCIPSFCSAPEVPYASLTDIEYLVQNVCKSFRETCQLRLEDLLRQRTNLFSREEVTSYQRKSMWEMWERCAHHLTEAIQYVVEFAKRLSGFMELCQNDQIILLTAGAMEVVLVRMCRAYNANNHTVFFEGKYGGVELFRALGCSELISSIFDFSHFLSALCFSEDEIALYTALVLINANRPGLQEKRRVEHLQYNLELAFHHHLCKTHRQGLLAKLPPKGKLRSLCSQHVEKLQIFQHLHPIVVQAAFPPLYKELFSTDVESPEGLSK
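Read-out: Photinus luciferase luminescence; inhibitors lower reporter signal. Insect Schneider cells with Gal4-ROR gamma fusion under metallothionein promoter, UAS reporter; 700 uM final copper sulfate induction, 20 hr, ambient temperature.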
B2AR arrestin = agonists driving beta-arrestin recruitment to human beta2-adrenergic receptor; Potency, µM (highest dose often 46.1 µM), without a hit: at the top dose activation, actives largely listed as activators; hit rate 0.02% among 330,000; beta-arrestin recruitment to beta2AR, cell-based reporter; P07550; AID 492947;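 further: potency means the concentration at half of the fitted maximal effect; 0% = DMSO controls and full agonism = EC100 isoproterenol or metaproterenol; nearly all actives have a fitted effect of over 65% in size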
Gal4-VP16 FLuc = Gal4-VP16 reporter inhibition counter-screen; hit rate 3.5% among 310,000; AID 2546; Drosophila S2 Gal4-VP16 UAS-luciferase, luminescence, 20 h; Potency, µM (doses to about 53.6 µM), inactives show top-dose activity, negative = inhibition, most hits filed as inhibitors;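 further: Gal4-VP16 expression switched on by copper sulfate through the metallothionein promoter; potency means the concentration at half of the fitted maximal effect; nearly all actives have a fitted effect of over 50% in size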
* hit, by the source's call; ? = inconclusive; / = no result given; [ ] = remark or other dose. Unless noted, the call rests on the fitted dose curve; in most records, active means well fitted curve in the direction sought with a large enough effect; inconclusive means small, poorly fitted or top-dose-only effect, or another doubt; inactive means no such curve, though single readings can be large; an effect the other way counts as inactive or inconclusive. Unless noted, on the % scale 0 is the no-effect control and ±100 the full control effect.

SMILES	TSHR antag	ELG1 repair inh	RORg inh	B2AR arrestin	Gal4-VP16 FLuc
O=C(O)CCC/C=C\C[C@@H]1[C@@H](CC[C@@H](O)CCc2ccccc2)[C@H](O)C[C@@H]1O	/	/	-3%	/	3%
COc1ccc(S(=O)(=O)N2CCOC2CNC(=O)C(=O)NCCc2ccc(OC)c(OC)c2)cc1C (stereo not given)	-2	15µM*	26%	0%	-9%
CC(=O)Oc1cc2c(cc1Cl)C1(CC(c3ccccc3Cl)O2)CC(C)(C)NC(=S)N1 (stereo not given)	6	?	10µM*	0%	?
S=C1NCN(CCc2ccccc2)CN1Cc1ccccc1	-21	0%	5%	0%	3%
CN1CC[C@]2(CCN3CCc4c(oc5ccccc45)[C@@H]3C2)N(C)C1=O	-4	?	/	0%	/
Cc1cccc(CC(=O)NCC(=O)NCc2cc(=O)n(C)c(=O)n2C)c1	-90*	0%	-4%	-1%	-2%
N#C/C(=C\c1ccccc1)C(=O)N(c1ccccn1)C1CCCCC1	-14	16%	2.8µM*	0%	?
CCN(CC)CCn1c(-c2ccccc2)nc2c(NCCOC)nc(C)nc21	/	/	-22%	/	-4%
Cc1ccc(-c2nnc(Cc3ccc([N+](=O)[O-])cc3)o2)cc1	4	?	0.28µM*	0%	?
CCOc1cc(NC(=S)NCCOC)c(OCC)cc1NC(=O)c1ccco1	-10	?	13µM*	0%	?
COc1cccc(/C=N/NC(=O)CN(CCc2ccccc2)S(=O)(=O)c2ccc(NC(C)=O)cc2)c1	-3	23µM*	?	0%	-8%
CC1C/C(=N\NC(=S)NCc2ccccc2)CC(C)(C)C1 (stereo not given)	-5	-14%	1.3µM*	?	2.8µM*
CCCCCCCn1c(NC(=O)CC)nc2ccccc21	2	?	0.089µM*	-1%	0.63µM*
CC(C)CN(C(=O)COC(=O)c1ccc(Br)o1)c1c(N)n(Cc2ccccc2)c(=O)[nH]c1=O	6	16%	/	0%	/
Cc1cc(C(=O)CSc2nnnn2-c2ccc(O)cc2)c(C)n1Cc1ccc2c(c1)OCO2	-37	18µM*	8%	0%	?
COc1ccc(CCC(=O)OCC(=O)NCc2ccc(OC)c(OC)c2)cc1OC	/	?	/	0%	/
COc1ccc2c(=O)c(OC)c(-c3ccccc3)oc2c1	/	/	34%	/	0%
CC(C)c1ccccc1NC(=O)COC(=O)c1c2c(nc3ccccc13)CCN(Cc1ccccc1)C2	73	12µM*	23%	0%	-25%
Cc1cc(C)n(-c2nc3ccccc3nc2N2CCC(C)CC2)n1	12	-12%	?	-1%	?
CCOc1ccccc1NC(=O)NCc1ccc2c(c1)OCO2	13	3%	6%	-1%	1%
COc1cc(/C=N/Nc2nc(C)nc3c2cnn3-c2ccccc2)ccc1O	-15	16µM*	4%	0%	-6%
C=CC[n+]1c(C)csc1Nc1ccc(C(=O)O)cc1	7	-2%	10%	0%	24%
CNC(=O)c1nnsc1S(=O)c1ccc(Cl)cc1 (stereo not given)	-14	?	1.3µM*	0%	5µM*
COc1ccc(Nc2nc(C)c(-c3ccccc3)s2)cc1	1	?	11µM*	7%	?
C=CCn1c(-c2ccc(Cl)cc2)c[nH]c1=S	-12	20%	2µM*	20µM*	2.8µM*
SMILES	TSHR antag	ELG1 repair inh	RORg inh	B2AR arrestin	Gal4-VP16 FLuc
COCC(=O)N1CCC2(CCCN(c3ncccn3)C2)CC1	/	/	0%	/	-3%
Cc1cc2ccc(=O)oc2cc1OC[C@@H](O)C(C)(C)O	/	/	-20%	/	2%
COc1ccc(Nc2ccc3c(c2)=NC2(CCCCC2)[N+]=3[O-])cc1	-4	?	11µM*	0%	11µM*
CCN1CCN(C(=S)NCC2CCCO2)CC1 (stereo not given)	15	-3%	-14%	0%	-7%
Cc1cc(C(F)(F)F)nn1CC(=O)Nc1cccnc1	14	-4%	13%	0%	-6%
COC(=O)CC1C(C)(C)C2(O)OC34CC2C(=O)[C@@]1(C)C3CC[C@]1(C)C4=CC(=O)OC1c1ccoc1 (stereo not given in full)	/	/	11%	/	7%
COC(=O)c1ccc(COc2cccc3c2CCN(Cc2ccccc2)C3=O)o1	-19	23µM*	130%	0%	-11%
O=[N+]([O-])c1cccc(I)c1	/	/	8%	/	-19%
CC(/C=N/Nc1nc(N2CCCCC2)nc(N2CCCCC2)n1)=C\c1ccccc1	51	8%	?	-1%	-11%
NC1=NCC(O)=C1c1nc2ccccc2[nH]1	2	25%	11µM*	0%	9%
CCN(CC)CCNc1nc(-c2ccc(OC)cc2)c(-c2ccc(OC)cc2)s1	3	-2%	?	0%	-10%
CCOc1nc(NCCO)nc(Nc2ccc([N+](=O)[O-])cc2)n1	0	10µM*	12%	0%	-4%
CCc1nnc(NC(=O)c2ccc(S(=O)(=O)N3CCCc4ccccc43)cc2)o1	7	?	0.35µM*	0%	0.56µM*
Cc1ccc2nc(N)[nH]c(=O)c2c1Sc1ccncc1	/	/	14%	/	0%
CCCNC(=O)C(Cc1ccc(C(F)(F)P(=O)(OCC)OCC)cc1)NC(=O)c1ccc(C#N)cc1 (stereo not given)	4	10%	/	0%	/
CNC(=S)N/N=C/c1c(C)nn(-c2ccccc2)c1Cl	29	?	?	4%	0.89µM*
Cc1ccccc1NC(=S)N(Cc1cccs1)C1CCCCC1	7	-1%	13µM*	0%	4%
CC1CCCCN1C(=O)c1ccc(CS(=O)(=O)Cc2ccccc2)cc1 (stereo not given)	0	-12%	16%	0%	-4%
c1ccc2c(c1)CCC[C@H]2Nc1nc2ccccc2[nH]1	-8	/	/	/	/

High-throughput results as filed in PubChem BioAssay.
